Test [1] can be described thus: ATG_PXRE_CIS: Attagene CIS-FACTORIAL HepG2 Assay for human Pregnane X Receptor Element (PXRE) (AID 2282957). Conditions: HepG2 Attagene CIS-FACTORIAL PXRE reporter, mRNA; actives raise or lower the signal. In outline: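 Cis-element reporter mRNA in human hepatoma HepG2 cells is measured 24 h post-dosing by RT-PCR, primer-extension labeling and capillary electrophoresis; gain or loss of signal is fitted relative to DMSO.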

Test [2] can be described thus: ATG_PPRE_CIS: Attagene CIS-FACTORIAL HepG2 Assay for human Peroxisome Proliferator-activated Response Element (PPRE) (AID 2282958). Particulars: HepG2 PPRE cis-element reporter, Attagene transcription factor profiling; actives raise or lower the signal. In short, it runs like this:
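In this cell-based multiplex, a PPRE cis element drives a reporter sequence in transiently transfected HepG2 cells. Following 24 h treatment, labeled cDNA amplicons are sized and quantified by capillary electrophoresis, with DMSO defining baseline.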

Test [3] is described as follows: ATG_RORE_CIS: Attagene CIS-FACTORIAL HepG2 Assay for human RAR-related Orphan Receptor Element (RORE) (AID 2282959). Particulars: HepG2 Attagene cis-factorial RORE reporter, mRNA; actives raise or lower the signal. In outline: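 Endogenous factor activity at a cis response element is read as reporter transcript levels in HepG2 cells, 24 h post-dose. Transcripts are quantified by RT-PCR with capillary electrophoresis, and data fitted in both directions against DMSO.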

Test [4] is described as follows: ATG_Sox_CIS: Attagene CIS-FACTORIAL HepG2 Assay for human SRY-box transcription factor (SOX) (AID 2282960). Conditions: HepG2 Attagene cis-factorial SOX reporter, mRNA; actives raise or lower the signal. In outline:
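Measures mRNA induction of a SOX1-associated reporter in HepG2 after 24 h dosing. Fluorescently labelled RT-PCR fragments are separated by capillary electrophoresis, and gain or loss relative to DMSO control is fitted.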

For test [5], the target named is Transcription factor Sp1 (Homo sapiens) (UniProt P08047). In words: ATG_Sp1_CIS: Attagene CIS-FACTORIAL HepG2 Assay for human Specificity Protein 1 (Sp1) (AID 2282961). Particulars: HepG2 Sp1 cis-reporter transcription, actives raise or lower the signal. In short, it runs like this:
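Cells: HepG2, transiently transfected with cis-regulated multiplexed reporters. Exposure: 24 h. Detection: reporter transcripts amplified, fluorescently labeled, restriction-digested and sized by capillary electrophoresis. Analysis: bidirectional fit relative to DMSO.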

Test [6] addresses Signal transducer and activator of transcription 3 (Homo sapiens) (UniProt P40763). Nature of the test: ATG_STAT3_CIS: Attagene CIS-FACTORIAL HepG2 Assay for human Signal Transducer and Activator of Transcription 3 (STAT3) (AID 2282963). Conditions: HepG2, Attagene cis-factorial STAT3 reporter transcription; actives raise or lower the signal. In short, it runs like this: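 Endogenous STAT3-responsive cis-element activity was read in transiently transfected HepG2 cells after 24 h treatment. Reporter transcripts were quantified via RT-PCR and capillary electrophoresis, with DMSO as negative control and bidirectional curve fitting.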

A short description of test [7]: ATG_TA_CIS: Attagene CIS-FACTORIAL HepG2 Assay for human TA Basal Promoter (AID 2282964). Particulars: HepG2 Attagene CIS-factorial TA basal promoter reporter; actives raise or lower the signal. In outline:
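Read-out: fluorescent reporter-transcript fragments resolved by capillary electrophoresis after RT-PCR and HpaI digestion. Source: HepG2 cells carrying transiently transfected multi-reporter cis constructs, treated 24 h. Endpoint fitted bidirectionally relative to DMSO.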

Test [8] can be described thus: ATG_TCF_b_cat_CIS: Attagene CIS-FACTORIAL HepG2 Assay for human T-Cell-Factor with beta-catenin (TCF/b-cat) (AID 2282965). Particulars: HepG2 TCF/beta-catenin cis-reporter transcription, actives raise or lower the signal. In outline:
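Measured: reporter mRNA in HepG2 transiently transfected with cis-promoter reporter units, 24 h after chemical addition. Fitting was bidirectional, DMSO as negative control.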

Test [9] can be described thus: ATG_TAL_CIS: Attagene CIS-FACTORIAL HepG2 Assay for human TAL Basal Promoter (AID 2282966).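 Note: background control endpoint measuring basal TAL promoter reporter mRNA not a specific factor.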 Particulars: HepG2 Attagene cis-factorial TAL promoter reporter; actives raise or lower the signal. In outline:
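In this cell-based multiplex, HepG2 liver cells bearing cis-promoter reporter constructs are dosed for 24 hours. Total RNA is reverse-transcribed and amplified, labelled fragments are sized by capillary electrophoresis, and signal changes are fitted bidirectionally versus DMSO.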

Test [10] in a line: ATG_SREBP_CIS: Attagene CIS-FACTORIAL HepG2 Assay for human Sterol Regulatory Element Binding (SREBP) (AID 2282962). Particulars: HepG2 Attagene cis-factorial SREBP reporter, mRNA; actives raise or lower the signal. In short, it runs like this:
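HepG2 cells transiently transfected with multiplexed cis-element reporter units report endogenous transcription factor activity. After 24 h of chemical exposure, reporter mRNA was quantified by RT-PCR, 6-FAM labelling, HpaI digestion and capillary electrophoresis; bidirectional fits used DMSO as baseline.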

A word on the AC50: it is the concentration at which the activity in the assay is half-maximal.

SMILES strings stand for the structures. Activity calls are given as the source filed them. Rule for the calls: active = hit-call score of the fitted dose curve at least 0.9, where 1 is the maximum; inactive = score below 0.9.

Sequence of Transcription factor Sp1 (Homo sapiens) (P08047 whole entry, looked up): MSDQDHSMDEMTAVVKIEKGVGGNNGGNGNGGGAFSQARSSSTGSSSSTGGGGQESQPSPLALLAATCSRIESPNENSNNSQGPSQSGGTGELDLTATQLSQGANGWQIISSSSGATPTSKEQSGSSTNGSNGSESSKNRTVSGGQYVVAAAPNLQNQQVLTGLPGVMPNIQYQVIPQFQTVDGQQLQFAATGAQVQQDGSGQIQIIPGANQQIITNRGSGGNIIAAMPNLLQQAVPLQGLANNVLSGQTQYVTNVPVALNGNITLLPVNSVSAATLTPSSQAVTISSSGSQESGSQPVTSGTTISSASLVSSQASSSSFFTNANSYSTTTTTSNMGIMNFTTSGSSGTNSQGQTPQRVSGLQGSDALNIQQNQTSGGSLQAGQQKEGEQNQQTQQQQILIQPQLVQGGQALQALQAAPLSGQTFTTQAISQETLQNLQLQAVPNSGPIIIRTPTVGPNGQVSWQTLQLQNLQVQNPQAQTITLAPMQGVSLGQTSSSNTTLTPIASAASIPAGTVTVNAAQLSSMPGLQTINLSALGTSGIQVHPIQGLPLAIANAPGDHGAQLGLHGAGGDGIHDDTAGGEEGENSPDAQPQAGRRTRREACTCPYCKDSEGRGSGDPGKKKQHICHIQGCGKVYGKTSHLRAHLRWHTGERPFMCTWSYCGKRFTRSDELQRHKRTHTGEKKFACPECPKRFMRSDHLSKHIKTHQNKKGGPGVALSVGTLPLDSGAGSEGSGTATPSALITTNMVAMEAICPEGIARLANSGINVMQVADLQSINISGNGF
Sequence of Signal transducer and activator of transcription 3 (Homo sapiens) (P40763 whole entry, looked up): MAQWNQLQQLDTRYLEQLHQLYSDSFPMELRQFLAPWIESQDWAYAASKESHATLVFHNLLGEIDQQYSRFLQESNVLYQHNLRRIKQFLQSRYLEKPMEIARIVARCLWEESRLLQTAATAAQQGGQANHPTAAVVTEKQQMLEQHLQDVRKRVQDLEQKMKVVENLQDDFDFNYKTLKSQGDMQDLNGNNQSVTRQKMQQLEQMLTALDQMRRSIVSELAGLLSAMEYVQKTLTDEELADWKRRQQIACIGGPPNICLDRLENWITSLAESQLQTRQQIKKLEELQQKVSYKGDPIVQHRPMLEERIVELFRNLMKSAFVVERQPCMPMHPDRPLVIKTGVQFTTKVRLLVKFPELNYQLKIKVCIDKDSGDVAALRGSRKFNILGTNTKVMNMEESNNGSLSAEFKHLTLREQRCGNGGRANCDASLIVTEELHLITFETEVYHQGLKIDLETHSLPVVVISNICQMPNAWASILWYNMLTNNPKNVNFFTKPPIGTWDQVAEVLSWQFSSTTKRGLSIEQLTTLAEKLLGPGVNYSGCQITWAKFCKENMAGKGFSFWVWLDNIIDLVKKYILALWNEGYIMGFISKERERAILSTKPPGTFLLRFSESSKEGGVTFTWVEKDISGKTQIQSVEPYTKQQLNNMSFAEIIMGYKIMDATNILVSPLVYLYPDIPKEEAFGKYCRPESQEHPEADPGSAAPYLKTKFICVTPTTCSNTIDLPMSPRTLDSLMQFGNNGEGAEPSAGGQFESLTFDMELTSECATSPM

In the case of `CC(C)(C)C1=CC(=O)C(C(C)(C)C)=CC1=O`, the AC50 is 1.29 µM (active) in [1], 13.4 µM (active) in [2] and 50 µM (active) in test [8]. Also, the outcome in test [3], in test [4], in test [5], in test [6], in test [7] and in test [9] was inactive.

As for `CC(C=O)Cc1ccc(C(C)(C)C)cc1` (centres undefined), the concentration at half-maximal activity (AC50) in test [1] was 27.6 µM (active). Also, the compound was classed as inactive in test [2], in [3], in test [4], in [5], in [10] and in [6]. The compound was called inactive in [7], in [8] and in [9].

In the case of `COCCOC(=O)c1ccccc1C(=O)OCCOC`, in test [1], the AC50 was 120 µM (active). The compound was classed as inactive in test [2], in [3], in [4], in test [5], in test [10] and in [6]. Besides, the compound was called inactive in test [8].

For the compound `NCc1ccco1`, the call in test [1], in test [2], in [3], in [4], in test [5] and in test [10] was inactive. Besides, the compound was called inactive in test [6], in [8] and in test [9].

In the case of `CCc1ncc(C)[nH]1`, the compound was called inactive in test [1], in test [2], in test [3], in [4], in [5] and in test [10]. For the same compound, the outcome in test [6], in test [8] and in test [9] was inactive.

Turning to `Nc1ccccc1[N+](=O)[O-]`, the result in test [1], in test [2], in [3], in test [4], in [5] and in test [6] was inactive. Also, the compound was classed as inactive in [7], in [8] and in test [9].

Consider `COC(C)(C)CC(C)=O`, for which the AC50 in [1] is 34.4 µM (active). The compound was called inactive in [2], in [3], in test [4], in test [5], in test [10] and in test [6]. The result in test [7], in [8] and in [9] was inactive.

For `CCc1ccc(O)c(OC)c1`, the call in test [1], in test [2], in [3], in [4], in test [5] and in [10] was inactive. Further, the compound was classed as inactive in test [6], in [8] and in [9].

As for `CCCCCCC(O)CCCCCCCCCCC(=O)O` (centres undefined), the compound was classed as inactive in test [1], in test [3], in [4], in test [5], in test [10] and in test [6]. The result in test [8] and in test [9] was inactive. Besides, in test [2], the half-maximal activity concentration (AC50) was 18 µM (active).

As to `CC=Cc1ccc(OCC)c(O)c1`, in test [1], the AC50 was 65.8 µM (active). Also, the result in [2], in test [3], in test [4], in [5], in test [6] and in test [7] was inactive. In addition, the result in test [8] was inactive.

Consider `CCc1cc(Cc2cc(CC)cc(C(C)(C)C)c2O)c(O)c(C(C)(C)C)c1`, for which the AC50 is 0.0355 µM (active) in [1]; 11.1 µM (active) in test [2]; 18.1 µM (active) in test [3]; 11.1 µM (active) in test [5]; 11.1 µM (active) in test [7]. Further, the compound was called inactive in [4], in [6], in test [8] and in [9].

As to `Clc1cc(Cl)c(-c2c(Cl)c(Cl)cc(Cl)c2Cl)cc1Cl`, the AC50 was 3.45 µM (active) in [1] and 50 µM (active) in [5]. The result in test [2], in test [3], in test [4], in [6], in test [7] and in test [8] was inactive. Besides, in test [9], the result was inactive.

On to `O=C(CC(=O)c1ccccc1)c1ccccc1`, for which the AC50 was 25.3 µM (active) in test [1]; 3.67 µM (active) in test [2]; 26.7 µM (active) in test [3]; 100 µM (active) in [4]; 94.3 µM (active) in test [5]; 67.7 µM (active) in [10]. In addition, the result in test [6], in test [7], in test [8] and in test [9] was inactive.

With `COC(=O)c1ccc(C)cc1C1=NC(C)(C(C)C)C(=O)N1` (centres undefined) (tested in a mixture with another compound), the concentration at half-maximal activity (AC50) in [1] was 15.2 µM (active). Besides, the outcome in test [2], in [5], in test [10], in test [6], in [7] and in test [8] was inactive. Further, the outcome in test [9] was inactive.

For `O=C(O)CNc1ccccc1`, the AC50 in test [1] was 19.2 µM (active). Further, the result in test [2], in [5], in [10], in test [6], in [7] and in test [8] was inactive. Further, in [9], the compound was called inactive.

Take `CCCCC(CC)COC(=O)c1ccc(O)cc1` (centres undefined): the half-maximal activity concentration (AC50) in test [1] was 11.1 µM (active). In addition, the result in test [3], in test [4], in [5], in test [10], in [6] and in test [7] was inactive. Moreover, the compound was called inactive in test [8].

On to `C=Cc1ccncc1`, for which the half-maximal activity concentration (AC50) was 33.1 µM (active) in [1]; 10.2 µM (active) in [3]; 21.8 µM (active) in [4]; 27.1 µM (active) in [5]; 17.1 µM (active) in [10]; 57 µM (active) in [8]. Moreover, the call in test [6], in test [7] and in test [9] was inactive.

As to `CC(C)C(OC(=O)c1ccccc1)C(C)(C)COC(=O)c1ccccc1` (centres undefined), the AC50 in test [1] is 1.27 µM (active). The compound was called inactive in test [2], in [4], in [5], in [10], in test [6] and in test [8]. Also, the outcome in test [9] was inactive.
